Source: PubChem BioAssay
HCMV antiviral: inhibitors of human cytomegalovirus | HFF cells, HCMV-luciferase reporter, 72 h; hits give low values | activity change, negative = inhibition, % at 57.5 µM | 4.5% of 410,000 active | AID 1259415; in the data active = activity change below about -60%; inconclusive = no clear call, values can overlap the other calls; inactive = above about -39%
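Two compound doses tested in HFFs infected with HCMV-luciferase, MOI 1 PFU/cell, 72 h at 37C. Lysate luminescence read with OneGlo; data normalized against buffer-only and 10uM Salinomycin inhibitor controls.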
Pf growth 48h: P. falciparum growth inhibition at 48 hours (one generation); P. falciparum luciferase growth in erythrocytes, 48 h; Potency, µM (top dose mostly 28.7 µM), actives largely listed as inhibitors; 5.9% of 310,000 active
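First compound was added to culture medium, then infected red cells at 0.1% parasitemia and 2% hematocrit (final). After incubation at 37 C under 5% CO2, luciferase detection reagent was dispensed and light output recorded.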
Shiga toxin inh: Shiga toxin inhibition; Vero cells, Shiga toxin protein synthesis inhibition reporter; inhibition, % at 38.7 µM; 9.2% of 290,000 active; AID 2315; in the data active = inhibition mostly above about 28%, no sharp cut-off; inactive = mostly below about 43%
HCV inhibitor: HCV inhibition; Huh7.5.1 HCVcc-Cre infection, luciferase reporter, 44 h; AID 651820; 3.4% of 340,000 active; Potency, µM (doses to about 41.8 µM), actives largely listed as inhibitors
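Antiviral activity was scored by luciferase reporter output from cells infected with HCVcc-Cre (~0.5 moi) in presence of compound, 44 h infection period, cells seeded 1,000/well 4 h prior.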
Pf growth 96h: inhibits malaria parasite growth, 96 h; P. falciparum luciferase reporter growth, 96 h; Potency, µM (titrated, usually from 28.7 µM), most hits filed as inhibitors; 6.9% of 320,000 active; AID 504834
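Infected RBCs, 2% Hct / 0.05% parasitemia final; luciferase-reporter P. falciparum; cpd 96 h, 37 C, 5% CO2; luciferase detection reagent; luminescence.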
CHX counter: counter-screen hit for Shiga toxin inhibitors, cycloheximide. cell reporter, cycloheximide protein synthesis inhibition counterscreen. max response, %. 12% of 300,000 active; in the data active = max response mostly above about 13%, no sharp cut-off; inactive = mostly below about 14%; also: read at 38.3 µM for the half of the compounds with a filed dose
Hits are given with their value; n = inactive; u = inconclusive; x = no result given; [ ] = another dose, or the depositor's remark. A selection: hits, their analogues and other compounds. The true share with any hit is near 21%. Unless noted, calls follow the shape of the dose curve; as a rule, active = well fitted inhibition curve with a large enough effect; inconclusive = small, poorly fitted or top-dose-only effect, or another doubt; inactive = no such curve, though single readings can be large or run the other way.

SMILES	HCMV antiviral	Pf growth 48h	Shiga toxin inh	HCV inhibitor	Pf growth 96h	CHX counter
CCc1ccc(NC(=O)C(C)OC(=O)c2cccc(S(=O)(=O)N3CCc4ccccc4C3)c2)cc1 (centres undefined)	n	n	n	n	n	n
COc1ccc(-c2noc(-c3ccccc3C(=O)Nc3cccc(OC)c3)n2)cc1	n	u	n	u	u	n
CC12CN3CCN(CC(C3)/C1=N/NC(=O)Nc1ccccc1)C2	n	n	n	n	u	25
Cc1noc(C)c1COC(=O)c1cccc(S(=O)(=O)N2CCOCC2)c1	n	u	x	u	n	x
CCOC(=O)Cn1cc2c(c1-c1ccc(Cl)cc1)c(=O)n(C)c(=O)n2C	n	x	x	x	x	x
COc1ccc(OC)c(NC(=O)c2cc(-c3c(C)cc(C)cc3O)n[nH]2)c1	n	u	n	10µM	n	n
COc1ccc(-c2cc(C(=O)NCCc3ccccc3)c3c(-c4ccccc4)[nH]nc3n2)cc1	-82.4	x	x	x	x	x
O=C(NC(=S)Nc1cc(Cl)ccc1O)c1cccc(Br)c1	u	u	90	11µM	3.3µM	42
Cc1cc(NC(=O)c2ccc3c(c2)OCCO3)no1	x	u	n	n	n	n
CCOC(=O)c1csc(NC(=O)C2=COCCO2)n1	n	n	63	n	n	41
Cc1ccc(C(=O)N/C(=C\c2ccc(Br)cc2)c2nc(=S)[nH][nH]2)cc1	-70.8	n	n	n	u	n
CS(=O)(=O)c1ccc2nc(NC(=O)CCS(=O)(=O)c3ccccc3)sc2c1	n	n	n	u	n	n
COc1cc(C2c3c(-c4c(C)cc(C)cc4O)n[nH]c3C(=O)N2Cc2ccco2)cc(OC)c1OC (centres undefined)	n	x	x	x	x	x
Cc1cc2nc(-c3ccc(NC(=O)C(C)C)cc3)oc2cc1C	n	n	80	u	x	54
COC(=O)[C@]1(C)N[C@H](c2ccc(-c3ccc(F)cc3)cc2)[C@@H]2C(=O)N(C)C(=O)[C@@H]21	n	u	x	n	n	x
CCOC(=O)c1c(C)[nH]c(C)c1C(=O)COC(=O)/C=C/c1ccc(Cl)cc1	n	u	n	n	9.28µM	n
COc1cc2c(C#Cc3cccnc3)c(-c3ccsc3)oc(=O)c2cc1OC	n	x	x	6.3µM	x	x
CN(CC(=O)Nc1ccccc1Cl)C(=O)c1ccc(-c2cccc(C(F)(F)F)c2)o1	n	2.1µM	x	u	0.41µM	x
CCN1/C(=C/c2ccc3ccccc3[n+]2CCCS(=O)(=O)[O-])C=Cc2cc(C)ccc21	n	n[0.00184 µM]	n	n	n	n
COC(=O)c1ccc(NC(=O)C(=O)NCC2CCCO2)cc1 (centres undefined)	n	n	n	n	n	n
COc1ccc(-c2nc3ccc(Cl)cn3c2Cc2ccc(C)cc2)cc1OC	n	x	x	x	x	x
O=C(NN=C1CCCC1)c1ccc(O)cc1	n	n	42	n	u	30
c1ccc(Cc2nc3ccccc3s2)cc1	n	x	x	n	x	x
S=C(NCCc1ccccc1)N/N=C/c1ccc(Cl)cc1	u	n	n	n	n	n
COc1ccc(Cn2c(=O)[nH]c3cc(C(=O)N4CCN(c5cc(C)ccc5C)CC4)ccc3c2=O)cc1	n	x	x	x	x	x
SMILES	HCMV antiviral	Pf growth 48h	Shiga toxin inh	HCV inhibitor	Pf growth 96h	CHX counter
CCN(CC)CCn1c(C)nc2ccccc21	n	n	n	n	n	n
Cc1[nH]n(-c2ccccc2)c(=O)c1/C=N/N(c1ccccc1)c1ccccc1	n	u	n	n	n	n
COc1cccc(/C=N/NC(=O)c2ccccc2NC(=O)c2ccco2)c1OC	n	n	n	n	n	n
COc1ccccc1/C=C/C=N/NC(=O)c1ccc2nc[nH]c2c1	x	u	n	x	9.28µM	n
CC1(C)OC2CC3C4CCC5=CC(=O)C=CC5(C)C4(F)C(O)CC3(C)C2(C(=O)CO)O1 (centres undefined)	n	x	x	x	x	x
CCc1nnc(NC(=O)Cc2ccc(OC)cc2)s1	n	n	n	n	x	n
CCN(CC)CCNC(=O)c1ccc(N2CCCCC2)c(NS(=O)(=O)c2ccc(C)cc2)c1	u	u	n	11.2µM	n	n
CCCCN(C)CCCNC(=O)C1(O)c2ccccc2NC(=O)N1c1ccc(Cl)cc1 (centres undefined)	n	n[0.00184 µM]	n	n	4.15µM	n
Cc1ccc2oc(=O)n(CCOc3ccccc3)c2c1	n	u	39	n	n	35
C[C@H]1CCCC(=O)CCC/C=C/c2cc(O)cc(O)c2C(=O)O1	-99.2	x	n	n	13.1µM	n
CCOC(=O)c1[nH]nc(N)c1NC(=O)c1ccc(Cl)cc1Cl	n	n	n	n	n	27
Clc1ccc(CNC2CCCC2)cc1	n	x	n	n	n	n
CCOC(=O)Cn1cc(C(=O)c2ccccc2F)c2ccccc21	n	n	n	n	n	17
CCOC(=O)c1c(C)n(C)c2cc(Br)c(C(=O)OC)cc12	n	n	n	10µM	n	n
COc1cc(OC)cc(C(=O)Nc2nc(-c3nnn(-c4ccc(F)c(Cl)c4)c3C)ns2)c1	-94	x	x	x	x	x
Cc1ccc(-c2csc(NC(=O)C3=COCCO3)n2)cc1	n	n	51	u	n	42
CCC(=O)N1CCc2cc(Br)cc(S(=O)(=O)CCC(=O)N3CCN(c4cc(C)ccc4C)CC3)c21	n	x	x	x	x	x
CC(C)N(C(=O)Cc1ccccc1[N+](=O)[O-])C(C)C	n	n	n	n	n	n
COc1ccc(NC(=O)Cn2c(C)c3cnn(-c4ccccc4)c(=O)c3c2C)c(OC)c1	n	x	x	x	x	x
O=Cc1ccccc1-n1cccn1	n	n	n	n	n	30.8
CCc1noc(C)c1C(=O)OCC(=O)Nc1nc(-c2ccc(F)c(F)c2)cs1	n	u	x	u	n	x
COc1ccc2c(c1)CCC1C2=NN(/C(C)=C\C(C)=O)C1c1ccc(F)cc1 (centres undefined)	n	u	60	u	n	62
COc1cccc(-c2nc(CS(=O)(=O)CC(=O)NCCc3ccc(Cl)cc3)c(C)o2)c1	n	x	x	x	x	x
COc1ccc(NC(=O)Cn2c(=O)oc3cc(S(=O)(=O)N4CCCC4)ccc32)c(OC)c1	n	n	n	n	6.6µM	n
CCOC(=O)C1=C(C)NC(=O)NC1c1cn(-c2ccccc2)nc1-c1cccs1 (centres undefined)	n	u	n	n	u	n
CCn1nc(NC(=O)c2ccccc2)c2cc3cccc(C)c3nc21	n	u	n	25µM	n	n
COc1ccc(-c2c(-c3ccc(O)cc3O)n[nH]c2C)cc1OC	x	x	n	u	u	n
CC(C)C[C@H]1CN=C(Nc2ccccc2)N1CC1CCC(C)CC1 (some centres undefined)	x	u	n	n	u	n
CC1=C(c2ccc(C(C)C)cc2)S(=O)(=O)NC1=NCc1ccccc1Br	n	x	x	x	x	x
